# Screening results: PubChem BioAssay, National Center for Advancing Translational Sciences (NCATS)
# D2 antag: antagonizes the human D2 dopamine receptor; P14416; HEK293 TREx D2 cells, calcium flux, dopamine EC80; inhibition, % at 10 µM; 340,000 tested, 2% active; AID 485344; in the data active means inhibition above about 30%; inactive means below that, where a call was filed; further: 0% is about no effect
# Target sequence (P14416 whole entry, looked up): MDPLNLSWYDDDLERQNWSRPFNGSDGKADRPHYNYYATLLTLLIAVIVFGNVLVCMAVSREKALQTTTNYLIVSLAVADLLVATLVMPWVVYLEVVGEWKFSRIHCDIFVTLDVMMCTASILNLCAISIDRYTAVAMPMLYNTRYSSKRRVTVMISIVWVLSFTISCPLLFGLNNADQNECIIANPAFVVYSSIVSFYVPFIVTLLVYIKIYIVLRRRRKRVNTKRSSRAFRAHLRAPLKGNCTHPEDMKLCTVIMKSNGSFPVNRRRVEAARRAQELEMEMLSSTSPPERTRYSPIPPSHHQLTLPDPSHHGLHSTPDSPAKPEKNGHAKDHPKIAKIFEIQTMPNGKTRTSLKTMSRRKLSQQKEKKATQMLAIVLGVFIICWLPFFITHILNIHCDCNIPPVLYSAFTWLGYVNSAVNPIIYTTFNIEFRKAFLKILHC
#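 Compounds are added to dye-loaded, induced HEK293 T-REx cells coupled to calcium release via D2; after a 3 min kinetic read an EC80 dopamine stimulus is given and fluorescence is recorded for 3 more min.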
# D2 ag-1: agonists of human D2 dopamine receptor | HEK293 T-REx D2 cells, calcium flux agonist mode | 340,000 tested, 0.53% active | AID 485358 | activation, % at 2 µM | P14416;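 active means activation over 3 SD above normal in the single-dose calcium agonist read, cut at about 30% in these data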; further: 0% is about no effect
#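 Tetracycline-induced HEK293 Trex cells with D2 receptor force-coupled to calcium signaling, plated overnight at 30 C and loaded with no-wash calcium dye. Calcium flux read kinetically for 180 s after compound addition; responses flag agonists.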
# D2 ag-2: activates the human D2 dopamine receptor; P14416; DiscoveRx PathHunter D2 beta-arrestin, luminescence, 90 min; 100% = 57 uM dopamine signal; activation, % (test concentration not listed); 360,000 tested, 0.084% active; AID 624465; in the data active means activation above about 40%
#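 DiscoveRx PathHunter D2 beta-arrestin cells (2,100/well) attached overnight, then compound-stimulated 90 min at 37 C in HBSS/10 mM HEPES/0.1% Tween-20 buffer; beta-galactosidase complementation read by luminescence after 1 h at ambient temperature. Dopamine 57 uM final (EC100) as control.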
# D2 PAM-1: D2 dopamine receptor (human) potentiation. AID 485347. P14416. HEK293 T-REx D2, calcium flux, EC20 dopamine potentiation. 340,000 tested, 0.34% active. potentiation, % at 10 µM;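 active means potentiation over 3 SD above the plate norm, cut at about 30% in these data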; further: 0% is about no effect
#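 Using a no-wash calcium dye in inducible, force-coupled HEK293 Trex cells expressing D2, we tracked fluorescence each second for 180 s after compound, then for 180 s after EC20 dopamine to detect augmented signalling.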
# D2 PAM-2: potentiates the human D2 dopamine receptor allosterically | DiscoveRx D2 beta-arrestin cells, luminescence, 90 min; 100% = 57 uM dopamine signal | potentiation, % (no concentration beside the values) | 360,000 tested, 0.23% active; in the data active means potentiation above about 50%
#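 PathHunter D2 cells, attached overnight at 37 deg C, received compound in DMSO plus dopamine at EC20 (50 nM final) for 90 min at 37 deg C. Beta-arrestin recruitment was read as luminescence after 1 h with detection reagent at ambient temperature.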
# * hit, by the source's call; ? = inconclusive; / = no result given. Shown are actives, neighbours in structure and some others; about 2.4% of the full set was active somewhere.
SMILES,D2 antag,D2 ag-1,D2 ag-2,D2 PAM-1,D2 PAM-2
Cc1c(C(=O)CN2CCSCC2)c2ccccc2n1C,4.4,-1.8,-2.3,-3.3,-22.9
COc1ccc(CNC(=O)Nc2cc(C)ccc2C)cc1,5.3,1.4,-4.7,-7.8,-8.4
Cc1ccc(C(c2sc3nc(-c4ccco4)nn3c2O)N2CCC3(CC2)OCCO3)cc1 (centres undefined),/,0.0,/,11.0,/
Cc1ccc(S(=O)(=O)N(C)c2ccc(OCC(=O)Nc3nnc(C4CC4)s3)cc2)cc1,1.6,1.1,-0.1,4.8,-0.2
Cc1ccc(CN2CCN(/N=C/c3ccc(C(F)(F)F)cc3)CC2)cc1,-25.9,-0.1,1.1,-3.2,-15.2
Cc1cc2nc(-c3ccc(NC(=O)C(C)C)cc3)oc2cc1C,31.7*,0.3,-2.1,1.2,7.1
O=C(O)c1cccnc1SCc1cccc(Cl)c1,44.6*,-1.2,0.9,-22.0,-29.0
CCc1nnc(SCC(=O)Nc2cc(Cl)c(OC)cc2OC)c2cc3oc(C)cc3n12,/,-0.8,/,-17.9,/
COc1ccc(C2c3c(oc4ccc(F)cc4c3=O)C(=O)N2Cc2ccc3c(c2)OCO3)cc1 (centres undefined),/,0.7,/,3.9,/
O=C(NC1CC2CCCC(C1)N2Cc1cccs1)N1CCOCC1 (centres undefined),/,/,-2.5,/,-38.7
CCOC(=O)Cn1c(C)c(Br)c(=O)c2cccc(C)c21,31.2*,0.4,-2.5,-11.4,-26.8
CCc1cccc(C)c1NC(=O)CCn1c(=O)c2cccn2c2ccccc21,/,3.3,/,-7.8,/
Cc1cccc(Cn2cccc2CNS(=O)(=O)c2ccc(C)c(C)c2)c1,/,2.0,/,-3.6,/
CCCCn1c(NC(=O)c2ccccc2)c(C#N)c2nc3ccccc3nc21,37.8*,6.9,-0.4,0.5,1.6
Cc1ccc2c(c1)-c1nc(-c3ccc4c(c3)NC(=O)CO4)cc(-c3ccc(F)cc3)c1CO2,/,0.2,/,12.5,/
Nc1ccc(S(=O)(=O)NC2(C(F)(F)F)NC(=O)N(c3cccc(Cl)c3)C2=O)cc1 (centres undefined),/,-0.5,/,-5.3,/
Nc1nc(N)c2c(ccc3nccc32)[nH]1,-5.8,-0.5,-1.4,9.1,52.2*
Cc1ccc(S(=O)(=O)N(C)C)cc1NC(=S)NC(C)CCC(C)C (centres undefined),77.4*,-0.1,-2.7,-24.9,-37.0
COc1ccc(CCNC(=O)CSc2nc3[nH]c(=O)cc(O)c3s2)cc1,43.9*,-0.1,-1.2,-9.7,-7.3
CCCN1CN(Cc2ccco2)c2nc3ccccc3n2C1,42.7*,-1.5,-0.5,9.0,7.9
COc1cc(C2c3c(oc4ccccc4c3=O)C(=O)N2c2nnc(C(C)C)s2)cc(OC)c1OC (centres undefined),/,-0.2,/,-4.8,/
Cc1c(/C(Cc2ccccc2)=N/O)c2ccccc2n1C,36.9*,3.5,-2.7,-2.2,0.0
COc1cc(CN(C(=O)c2ccc(Cl)cc2)C2CCS(=O)(=O)C2)cc(OC)c1OC (centres undefined),/,-0.4,/,3.2,/
CCOc1ccc(C(=O)Nc2ccccc2NC(C)=O)cc1OCC,102.7*,-1.8,-0.3,-36.8,-9.3
CCOc1ccc(CNCCN2CCCC2)cc1,74.1*,0.6,-3.9,-18.7,-14.4
SMILES,D2 antag,D2 ag-1,D2 ag-2,D2 PAM-1,D2 PAM-2
Cc1ccc(C)c(OCCC(=O)NNC(=O)c2ccncc2)c1,43.4*,-0.6,-2.1,-0.5,-15.1
CNC(=O)c1ccc(-c2sc3nc(N4CCOCC4)c4c(c3c2N)CC(C)(C)OC4)o1,40.6*,-1.2,-1.3,-1.9,5.4
CSc1nnc2c3c4c(sc3nc(-n3nc(C)cc3C)n12)COC(C)(C)C4,48.4*,0.2,-0.2,19.2,1.1
O=c1[nH]c(/C=C/c2ccc([N+](=O)[O-])cc2)c([N+](=O)[O-])c(=O)[nH]1,3.1,-0.1,?,-1.6,52.2*
CC(C)Cn1cnc2c(c(-c3ccccc3)c(-c3ccccc3)n2Cc2ccco2)c1=N,46.4*,1.6,-4.1,-4.8,-27.1
COc1ccc(OC)c(-c2csc(NC(=O)Cn3[nH]c(=O)c4ccccc4c3=O)n2)c1,31.9*,4.3,-5.5,0.2,-23.0
